Inconclusive results are not listed. A call without a number means that no potency is given here. Active and inactive are the calls of the source. Calls come from the whole dose curve; as a rule, active = well fitted inhibition curve with a large enough effect in the repeat runs; inconclusive = weak or mixed curves; inactive = flat fitted curve, though single readings scatter.
Target: Luciferin 4-monooxygenase (Photinus pyralis) (UniProt P08659)
Test: qHTS assay to identify small molecule inhibitors of firefly luciferase (AID 1224835); note: nearly all actives have a fitted effect of over 25% in size
Details: purified P. pyralis luciferase, luminescence inhibition; series mostly up to 115 µM
How it was run: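 Biochemical qHTS: compounds run as interplate titrations against purified firefly enzyme, with D-luciferin and ATP each at its KM concentration. Light output recorded by CCD imaging.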
Potency is the fitted concentration of half-maximal effect.

Luciferin 4-monooxygenase (Photinus pyralis), sequence (P08659 whole entry, looked up): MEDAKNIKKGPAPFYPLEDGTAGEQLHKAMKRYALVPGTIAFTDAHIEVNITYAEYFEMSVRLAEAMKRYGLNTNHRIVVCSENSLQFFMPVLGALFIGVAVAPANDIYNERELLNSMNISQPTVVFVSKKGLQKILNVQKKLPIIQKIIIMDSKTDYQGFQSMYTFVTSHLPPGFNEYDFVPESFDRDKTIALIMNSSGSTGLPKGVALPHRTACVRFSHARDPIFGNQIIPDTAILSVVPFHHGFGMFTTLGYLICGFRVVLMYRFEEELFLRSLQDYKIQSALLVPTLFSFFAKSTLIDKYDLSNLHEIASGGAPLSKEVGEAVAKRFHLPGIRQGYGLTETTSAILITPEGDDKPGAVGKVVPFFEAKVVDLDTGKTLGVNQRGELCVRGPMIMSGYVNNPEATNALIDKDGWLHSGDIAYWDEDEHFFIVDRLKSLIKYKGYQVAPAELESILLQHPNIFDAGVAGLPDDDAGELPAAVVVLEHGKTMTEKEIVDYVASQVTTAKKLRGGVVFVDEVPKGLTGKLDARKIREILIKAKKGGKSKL

| SMILES | Potency |
| --- | --- |
| Nc1cccc2c(N)cccc12 | 39.9 µM (active) |
| COc1cc(NCc2ccc3nc(N)nc(N)c3c2C)cc(OC)c1OC | inactive |
| CCCCCCCC(=O)OCCCCCC | inactive |
| O=CNNC=O | inactive |
| COc1ccc(-n2nc(C(F)F)cc2-c2ccc(S(C)=O)cc2)cc1 (centres undefined) | inactive |
| CC(C)C(O)C(C)(C)CO (centres undefined) | inactive |
| CC(C)(C(=O)c1cccnc1)c1cccnc1 | inactive |
| Cc1ccc2c(c1[N+](=O)[O-])C(=O)c1ccccc1C2=O | inactive |
| CC(=O)NNC(C)=O | inactive |
| O=C(NC(Cc1cc(=O)[nH]c2ccccc12)C(=O)O)c1ccc(Cl)cc1 (centres undefined) | inactive |
| CCN(CC)C(=O)N1CCN(C)CC1 | inactive |
| CC(=O)OCC(C)C | inactive |
| COc1ccc(N)c([N+](=O)[O-])c1 | inactive |
| CC(C)(C)S | inactive |
| C1CCCCC1 | inactive |
| CCCOC(=O)c1c(Cl)c(Cl)c(Cl)c(Cl)c1C(=O)OCCC | inactive |
| O=[N+]([O-])C1(Br)COCOC1 | 25.2 µM (active) |
| Nc1ccn([C@H]2CS[C@@H](CO)O2)c(=O)n1 | inactive |
| Nc1nc(-c2ccc([N+](=O)[O-])cc2)cs1 | inactive |
| CCN(CC)CCOc1ccccc1C(=O)CCc1ccccc1 | inactive |
| CN(C)CC/C=C1\c2ccccc2Sc2ccc(Cl)cc21 | inactive |
| CCN(CC)c1ccc(C(=C2C=CC(=[N+](CC)CC)C=C2)c2ccc(S(=O)(=O)O)cc2S(=O)(=O)[O-])cc1 | 8.94 µM (active) |
| COC(CC(C)CCCC(C)(C)O)OC (centres undefined) | inactive |
| O=c1[nH]c2cc(C(F)(F)F)c(N3CCOCC3)cc2n(CP(=O)(O)O)c1=O | inactive |
